From PubChem BioAssay (NCATS)
Records with an inconclusive call do not appear. Entries that show only a call come without a potency. Calls of active or inactive are those of the source. Calls follow the shape of the dose curve; as a rule, active = well fitted inhibition curve with a large enough effect; inconclusive = small, poorly fitted or top-dose-only effect; inactive = no such curve, though single readings can be large or run the other way.

Key:
[1] = system: Zika virus NS2B-NS3 protease (unlinked complex); assay: Primary screen GU Rhodamine qHTS for Zika virus inhibitors: Unlinked NS2B-NS3 protease assay (AID 1347159); also: nearly all actives have a fitted effect of over 60% in size; also: potency is read from the fitted curve at half-maximal effect
How it was run: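 Enzyme 25 nM in Tris-HCl pH 8.0 + 0.01% Tween 20; compounds up to 114 microM, 15 min RT dark; + Rhod110 substrate 1.5 microM; read t0 and 15 min; delta fluorescence → % inhibition → 4-parameter Hill fit.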

[2] = system: Zika virus NS2B-NS3 protease (linked construct); assay: Primary screen NINDS Rhodamine qHTS for Zika virus inhibitors (AID 1347160); also: nearly all actives have a fitted effect of over 55% in size
How it was run: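 Enzyme (25 nM, linked NS2B-NS3) was preincubated 15 min with compound in 10 mM Tris-HCl pH 8.0, 0.01% Tween 20. Rhodamine110 substrate (1.5 microM) was then added and fluorescence read at start and after 15 min.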

## CC(NCCCc1cccc(C(F)(F)F)c1)c1cccc2ccccc12 (stereo not given)
[1]
  Potency: inactive
[2]
  Potency: inactive

## CN(C)CCn1cc(-c2ccc(F)cc2)c(-n2cccc2)n1
[1]
  Potency: inactive
[2]
  Potency: inactive

## COC(=O)C[C@H]1C(C)(C)[C@H](OC(=O)c2ccccc2)C2CC3=C4CC(=O)O[C@@H](c5ccoc5)[C@]4(C)CCC3[C@@]1(C)C2=O (stereo not given in full)
[1]
  Potency: inactive
[2]
  Potency: inactive

## CC(C)(C)[C@H](NC(=O)c1ccc(N)c(Cl)c1)C(=O)N1CCC[C@H]1C(=O)N[C@H](C#N)CC(=O)O
[1]
  Potency: inactive
[2]
  Potency: inactive

## COc1cccc(OCCCN)c1-c1cc(Nc2cnc(C#N)cn2)n[nH]1
[1]
  Potency: inactive
[2]
  Potency: inactive

## Cn1ncc(Cl)c1-c1cc(C(=O)NC(CN)Cc2ccc(F)c(F)c2)oc1Cl (stereo not given)
[1]
  Potency: inactive
[2]
  Potency: inactive

## CC1=C2C[C@@]3(C)C(CCC[C@@H]3C)C(O)C2OC1=O (stereo not given in full)
[1]
  Potency: inactive
[2]
  Potency: inactive

## COc1cc(F)c(F)c(Nc2ccc(I)cc2F)c1NS(=O)(=O)C1(CC(O)CO)CC1 (stereo not given)
[1]
  Potency: inactive
[2]
  Potency: inactive

## Cc1ccc(N2CCN(S(=O)(=O)N3CCCCC3)CC2)c(C)c1
[1]
  Potency: inactive
[2]
  Potency: inactive

## CC1(C)CN(C(=O)c2ccc(-c3cccc4nc(NC(=O)C5CC5)nn34)cc2)C1
[1]
  Potency: inactive
[2]
  Potency: inactive

## CCn1c(-c2nonc2N)nc2c(C#CC(C)(C)O)ncc(OCC3CCCNC3)c21 (stereo not given)
[1]
  Potency: inactive
[2]
  Potency: inactive

## CC(C)n1cnc2c(-c3cnc(N)nc3)nc(N3CCOCC3)nc21
[1]
  Potency: inactive
[2]
  Potency: inactive

## C=CC(=O)N1CCC[C@@H](n2nc(-c3cccc(C(=O)Nc4ccc(C(C)C)c(C)c4)c3)c3c(N)ncnc32)C1
[1]
  Potency: inactive
[2]
  Potency: inactive

## CCC(C)C(=O)OC1C(C)C2(O)C(C=C(CO)CC3(O)C(=O)C(C)=CC32)C2C(C)(C)C12OC(=O)C(C)C (stereo not given)
[1]
  Potency: inactive
[2]
  Potency: inactive

## O=C(Nc1ccc(-c2ccnc(Nc3ccc(N4CCOCC4)cc3)n2)cc1)C1CCCN1 (stereo not given)
[1]
  Potency: inactive
[2]
  Potency: inactive

## CCn1c(=O)n([C@H]2CCCN(c3nccc(-c4cc5ccccc5o4)n3)C2)c2ccccc21
[1]
  Potency: inactive
[2]
  Potency: inactive

## CN(C)CCN(Cc1ccccc1)C(=O)c1cc(-c2ccc(F)cc2)n2nc(C(C)(C)C)cc2n1
[1]
  Potency: inactive
[2]
  Potency: inactive

## COc1ccc(NC(=O)c2ccc(C(=N)N(C)C)cc2)c(C(=O)Nc2ccc(Cl)cn2)c1
[1]
  Potency: inactive
[2]
  Potency: inactive

## C=CC(=O)Nc1ccc2ncnc(Nc3cccc(Br)c3)c2c1
[1]
  Potency: 44.7 µM (active)
[2]
  Potency: inactive

## CNS(=O)(=O)c1ccccc1Nc1nc(Nc2ccc(N3CCN(C)CC3)cc2OC)ncc1Br
[1]
  Potency: inactive
[2]
  Potency: inactive
